# Results reported in PubChem BioAssay AID651820 (National Center for Advancing Translational Sciences (NCATS), 2012).
# Out of some 340,000 compounds screened, about 12,000 (3.5%) were called active. Another 18% or so got no clear call; they are omitted. The sample as a whole holds a higher share of actives than the screen did. Values without a mark were called inactive. Calls come from the whole dose curve; as a rule, active = well fitted inhibition curve with a large enough effect; inconclusive = small, poorly fitted or top-dose-only effect, or another doubt; inactive = no such curve, though single readings can be large or run the other way.
# Assay: qHTS Assay for Inhibitors of Hepatitis C Virus (HCV)
# Settings: Huh7.5.1 HCVcc-Cre infection, luciferase reporter, 44 h; series mostly up to 41.8 µM; activity change, negative = inhibition: at the top concentration
# Procedure, shortened: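 Reporter virus HCVcc-Cre (~0.5 moi) infects cells exposed to compound; seeding density 1,000 cells/well with 4 h settling beforehand. Luminescence, 15 sec read, taken 44 h post-infection following a 15 min RT substrate incubation.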
# % is set by controls: 0 for no effect and ±100 for the full control effect; potency is the fitted concentration of half-maximal effect.
SMILES,"activity change, negative = inhibition",Potency
CC[C@]1(C(=O)OC)[C@H]2C(=O)N(C)C(=O)[C@H]2[C@H]2CN(C)C(=NCc3ccccc3)N21,3.22%,–
COc1cccc(N2CCN(CC(=O)Nc3ccnn3C3CCCC3)CC2)c1,–,10 µM (active)
Cn1c(Nc2cccc(Cl)c2)nc2ccccc21,-15.3%,–
Cc1ccc(C(=O)NNC(=O)OC(C)(C)C)c(Cl)c1,-1.05%,–
Cc1[nH]c2ccccc2c1/C=N/NC(=O)CNC(=O)c1ccc2c(c1)OCO2,-8.97%,–
O=C(c1cc2cc(F)ccc2[nH]1)N1CCN(c2ccc(F)cc2)CC1,-3.92%,–
CCOc1cc(C=NNC(=O)CCCC(=O)NN=Cc2ccc(O)c(OCC)c2)ccc1O,11.1%,–
c1ccc(Cc2cc[n+](Cc3ccccc3)cc2)cc1,20.7%,–
Cc1cnc(NC(=O)c2ccc(Cl)nc2)s1,12.2%,–
CN(C)c1nc(Nc2ccc(Cl)c(Cl)c2)nc(N(C)C)n1,-6.29%,–
CSc1nsc(NC(=O)Nc2ccccc2)n1,-15.8%,–
NC(=O)C1(N2CCCC2)CCN(Cc2ccccc2)CC1,19.9%,–
Cc1nc(N)sc1-c1ccccc1,-10.6%,–
CCN1CCc2c(C#N)c(NCc3ccccc3)nc(NCCO)c2C1,-15.5%,–
CCc1cc2c(NC(Cc3ccccc3)C(=O)O)ncnc2s1 (stereo not given),8.03%,–
CC1(C)CC(N2CCN(C(c3ccccc3)c3ccccc3)CC2)=CC(=[N+]2CCCCC2)C1,–,3.16 µM (active)
CC1(C)Cc2cccc(OCC(N)=O)c2O1,8.67%,–
CC1CCCN(C(=O)c2cc(-c3ccco3)nc3ccccc23)C1 (stereo not given),0.714%,–
CCOc1ccc(CC(=O)Nc2ccc(S(=O)(=O)Nc3cc(C)on3)cc2)cc1OCC,-0.179%,–
Cc1ccc(-c2csc(NCCc3nc4cc(Cl)c(Cl)cc4n3CCOCCO)n2)cc1,-19.6%,–
Cc1cc(C)nc(SCC(=O)c2ccc(Cl)cc2)n1,–,2.82 µM (active)
CC(=O)c1c(C)oc2ccc(NS(=O)(=O)c3ccc(C(=O)O)cc3)cc12,3.69%,–
CCOC(=O)c1ccc(-n2c(C)nc3c(cnn3-c3ccccc3C)c2=O)cc1,-2.88%,–
CCOc1ccc(CCNC(=O)CN2C(=O)NC3(CCc4ccccc43)C2=O)cc1OCC (stereo not given),7.59%,–
CNS(=O)(=O)c1cccc(C(=O)NC2CCCc3ccccc32)c1 (stereo not given),-13.6%,–

SMILES,"activity change, negative = inhibition",Potency
CCN(C(=O)COC(=O)CCOc1cccc(C)c1)c1c(N)n(Cc2ccccc2)c(=O)[nH]c1=O,23.4%,–
O=C(CSc1nc(Nc2ccccc2)nc(N2CCOCC2)n1)Nc1cc(Cl)ccc1O,–,10 µM (active)
CC(=O)N1CCc2ccc(N)cc21,18%,–
COc1ccc(S(=O)(=O)N2CCOC23CCN(S(=O)(=O)c2ccc([N+](=O)[O-])cc2)CC3)cc1,-26.6%,–
O=C(COC(=O)c1ccc(Br)o1)NC12CC3CC(CC(C3)C1)C2,7%,–
COc1cccc(NC(=O)CSc2nnc(C3CCCCC3)n2N)c1,-4.82%,–
COCCCn1c(SCC(=O)Nc2oc(C)c3c(C)n[nH]c(=O)c23)nc2sc3c(c2c1=O)CCC3,6.64%,–
CC(Cc1ccccc1)NCCC(c1ccccc1)c1ccccc1 (stereo not given),–,10 µM (active)
NC1=NC(c2ccc([N+](=O)[O-])cc2)N(c2ccc(F)cc2)C(N)=N1 (stereo not given),10.2%,–
CCCCNc1nc2c(c(=O)n(C)c(=O)n2C)n1Cc1cccc(OC)c1,–,6.31 µM (active)
COc1ccc(/C=C/C2=CC(C)(C)NC(=S)N2)c(OC)c1,–,14.1 µM (active)
O=C(CN1CCN(c2ccccc2O)CC1)NC(=O)NCc1ccccc1,-28.3%,–
COc1cc(C(=O)NCC(=O)NCCSc2ccc(Br)cc2)cc(OC)c1OC,-19.6%,–
CCCn1c(=O)c(-c2ccccc2)c(O)c2ccccc21,0.771%,–
COC(=O)c1cc(C(=O)CSc2nc(C)cc(C)n2)ccc1O,8.38%,–
CC(=O)NC(C)c1nc2ccccc2n1Cc1ccccc1F (stereo not given),2.57%,–
CN(C(=O)COC(=O)CCCc1c[nH]c2ccccc12)c1c(N)n(Cc2ccccc2)c(=O)[nH]c1=O,-6.59%,–
Nc1ccc2[nH]c(=S)sc2c1,12.9%,–
COc1ccc(CCNC(=O)CS(=O)(=O)Cc2nc(-c3ccc(C)cc3)oc2C)cc1OC,-21.3%,–
CC(=O)Nc1ccc(S(=O)(=O)NCC(=O)OCC(=O)c2ccc[nH]2)cc1,30.9%,–
CCCCNC(=O)N(O)C1N(/N=C/c2ccccc2O)C(=S)SC1(C)C (stereo not given),–,7.08 µM (active)
COc1ccc(OC)c(Nc2nc(-c3ccc(O)c(O)c3)cs2)c1,–,10 µM (active)
CCOc1ccc(-c2cc(C)[n+](CCN(CC)CC)c(-c3ccc(OCC)cc3)c2)cc1,–,11.2 µM (active)
Clc1cccc(Cl)c1OCCOCCNCc1ccccc1,-1.97%,–
CCOc1ccc(-c2nc(N)ncc2-c2ccccc2OC)c(O)c1,-9.58%,–
